From PubChem
proKLK7 act – proKLK7 (human) activation, primary screen; purified proKLK7, EDANS-DABCYL substrate fluorescence; 100% is mature enzyme control, 0% vehicle; activation, % at 7 µM; 370,000 compounds, 0.9% hits; AID 652039;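 active = activation above the mean of all tested compounds plus 3 SD, computed per campaign excluding outliers beyond control limits, cut at about 13% in these data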
ADAM17 inh – inhibits human ADAM17; inhibition, % at 6.95 µM; 370,000 compounds, 0.83% hits; recombinant ADAM17, EDANS/DABCYL FRET peptide cleavage;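 active = inhibition above the mean of compounds lying between control limits plus 3 SD, set per campaign, cut at about 8.5% in these data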;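 also: 0% = DMSO-only wells as the low control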
NRP1-CendR mod – NRP-1/CendR interaction modulation; FAM-RPARPAR peptide binding to NRP-1, fluorescence polarization; AID 602438; 360,000 compounds, 0.85% hits; inhibition, % at 25 µM;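 active = inhibition or corrected inhibition above about 18%, plus a signal ratio from 0.5 to 1.5, limit read from the data, passing the limit was not always enough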
Target sequence (O14786 whole entry, looked up): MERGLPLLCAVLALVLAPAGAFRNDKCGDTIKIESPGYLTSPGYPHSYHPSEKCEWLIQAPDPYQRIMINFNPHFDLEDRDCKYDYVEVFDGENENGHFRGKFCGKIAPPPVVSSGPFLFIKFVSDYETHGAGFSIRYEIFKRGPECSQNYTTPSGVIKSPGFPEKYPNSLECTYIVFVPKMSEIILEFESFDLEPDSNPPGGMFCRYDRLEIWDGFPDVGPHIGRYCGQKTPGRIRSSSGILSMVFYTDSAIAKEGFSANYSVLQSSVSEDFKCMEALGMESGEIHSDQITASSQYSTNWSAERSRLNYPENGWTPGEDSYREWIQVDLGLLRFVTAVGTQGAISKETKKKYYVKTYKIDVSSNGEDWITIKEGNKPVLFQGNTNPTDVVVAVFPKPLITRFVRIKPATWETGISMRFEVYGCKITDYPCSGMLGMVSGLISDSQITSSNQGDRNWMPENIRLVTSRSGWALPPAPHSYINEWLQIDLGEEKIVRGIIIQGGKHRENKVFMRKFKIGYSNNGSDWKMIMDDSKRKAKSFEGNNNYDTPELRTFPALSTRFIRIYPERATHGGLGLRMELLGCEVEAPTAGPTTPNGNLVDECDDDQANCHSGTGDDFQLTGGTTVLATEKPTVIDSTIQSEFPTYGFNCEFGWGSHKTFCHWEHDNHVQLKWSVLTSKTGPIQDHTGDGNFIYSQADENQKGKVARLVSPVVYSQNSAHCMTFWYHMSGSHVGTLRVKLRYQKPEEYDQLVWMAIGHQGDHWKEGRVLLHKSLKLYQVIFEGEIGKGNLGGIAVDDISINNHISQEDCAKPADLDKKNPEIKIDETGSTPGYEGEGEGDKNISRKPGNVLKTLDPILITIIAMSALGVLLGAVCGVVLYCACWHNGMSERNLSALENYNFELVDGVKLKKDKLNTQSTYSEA
HGIII-sPLA2 inh – Blocks human group III sPLA2 activity | QFRET BODIPY PC-A2 liposome hydrolysis, fluorescence | inhibition, % at 12.2 µM | 370,000 compounds, 0.56% hits | AID 743126;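 active = inhibition above mean plus 3 SD of compounds lying within the high and low control bounds, cut at about 19% in these data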;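 also: 0% = median of test compound wells and 100% = no enzyme DMSO wells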
ADAM10 inh – inhibits human ADAM10. AID 720582. 370,000 compounds, 0.62% hits. inhibition, % at 7 µM. recombinant ADAM10, EDANS/DABCYL FRET peptide cleavage, 3 h;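 active = inhibition above a per-campaign cutoff equal to the mean of compounds falling between control-based bounds plus 3 SD, cut at about 20% in these data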;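 also: 0% = DMSO wells while the 100% control is not disclosed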
KLK7 act conf – confirmation of human kallikrein-7 zymogen activators; activation, % at 7 µM; shares compounds with proKLK7 act; 3,200 compounds, 68% hits; purified proKLK7, EDANS-DABCYL substrate fluorescence; scaled: vehicle 0, mature enzyme 100;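 active = activation, as change over the incubation, above the mean of all tested compounds plus 3 SD, cut at about 13% in these data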
EDANS interfere – optically interferes with EDANS-DABCYL signal, flagging KLK7 hits; shares compounds with proKLK7 act; AID 686952; 3,200 compounds, 80% hits; activation, % at 7 µM; EDANS-DABCYL substrate fluorescence interference, no enzyme, 4 h; solvent 0%, active enzyme control 100%;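 active = activation above the all-compound mean plus 3 SD, ignoring values outside control-based bounds, cut at about 4.8% in these data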;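 also: value is the 4 h activation minus the activation read at time zero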
EDANS interf – counter-screen for kallikrein-7 activators: EDANS-DABCYL interference, dose response. shares compounds with proKLK7 act. EDANS-DABCYL peptide fluorescence interference, no enzyme. EC50, µM. 250 compounds, 20% hits. AID 720493;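 active = compounds that raise the fluorescence signal in this interference counterscreen, with EC50 at or below 10 µM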;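 also: intact quenched peptide substrate alone read at 355 nm excitation and 520 nm emission; signal is fluorescence gain from T0 to T4 after four hours at room temperature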
* marks the source's active call; other numbers are inactive results; i = inactive; . = no result given. An excerpt weighted towards active compounds, which were near 3.4% of everything screened.

SMILES | proKLK7 act | ADAM17 inh | NRP1-CendR mod | HGIII-sPLA2 inh | ADAM10 inh | KLK7 act conf | EDANS interfere | others
Cc1cc(C)c(C#N)c(SCC(=O)Nc2nonc2N)n1 | 40.5* | -55.5 | -5.6 | 6.1 | -152.4 | 74.5* | 71.5*
O=C(CNC(=O)OCc1ccccc1)Oc1ccc2ccc(=O)oc2c1 | 56.1* | i | -27.5 | 4.3 | i | 183.1* | 261.2*
CCOC(=O)[C@@]12CN(C(=O)OC(C)(C)C)CC=C1N(Cc1ccc(OC)cc1)C(=O)[C@H]2CC(=O)N1CCC(c2ccccc2)CC1 | 0.2 | 6.2 | . | -7.2 | 16.8 | . | .
CN1CCSc2ccc(C(=O)Nc3cc(F)ccc3F)cc21 | 15.5* | -67.5 | -4.1 | 8.2 | -239.6 | 11.1 | 12.2*
C=CCNC(=O)c1c(CSc2ccccc2)noc1C(=O)NCc1ccccc1 | 0.5 | 4.1 | 3.6 | -11.0 | 18.8 | . | .
CCN(C(=O)COC(=O)c1cc(-c2cccs2)nc2ccccc12)C1CCS(=O)(=O)C1 (stereo unspecified) | -64.9 | -385.2 | -9.4 | -23.1 | i | . | .
CC[C@]12c3[nH]c4cc(-c5ccco5)ccc4c3CCN1C(=O)[C@@H](CC(=O)NCCN1CCOCC1)C[C@@H]2C(=O)N1CCN(C(=O)C2CC2)CC1 | 110.5* | -200.8 | -9.5 | -9.2 | i | 75.5* | 83.3*
COc1ccc(C(C)NC(=O)C2C(=O)NC3(C)CC2c2ccccc2O3)cc1 (stereo unspecified) | 0.1 | 0.9 | -9.9 | 0.0 | -3.3 | . | .
CN1/C(=C\C(=S)NC(=O)c2ccccc2Cl)C(C)(C)c2ccccc21 | -0.1 | -3.1 | -134.3 | 17.6 | -2.4 | . | .
Cc1ccc(C(=O)Oc2ccc3ccc(=O)oc3c2)cc1 | 40.6* | -103.2 | 14.6 | 0.1 | -248.3 | 110.8* | 107.4*
COc1ccc2c(c1)CN1CN(C3CCCC3)S(=O)(=O)CC21 (stereo unspecified) | -0.2 | -7.1 | . | -1.6 | -16.0 | . | .
CCOC(=O)[C@@]12CCCC=C1N(CCc1ccc(Cl)cc1)C(=O)[C@H]2CC(=O)N1CCC(c2ccccc2)CC1 | 0.1 | 6.9 | . | -9.6 | 10.3 | . | .
O=C1c2ccccc2NC(c2ccc(O)cc2)N1Cc1ccco1 (stereo unspecified) | 24.2* | -235.9 | -5.9 | 0.6 | i | 9.1 | 7.1*
Cc1ccc(NC(=O)OC2CC3CC2[C@H]2CCCCN2C3)cc1C (stereo partly specified) | 0.8 | -1.3 | . | 2.2 | -0.9 | . | .
CN1C(=O)c2cc(NC(=O)Cc3cccs3)ccc2OC[C@@H]2O[C@@H](CC(=O)N[C@H]3CCN(Cc4ccccc4)C3)CC[C@@H]21 | -0.1 | -1.1 | . | -1.0 | 1.1 | . | .
Cc1cc2nc(-c3ccc[nH]c3=O)n(Cc3ccc(F)cc3)c2cc1C | 22.3* | i | 5.5 | -7.0 | i | -0.8 | 0.5
Cc1cc2oc(=O)cc(CN3CCCC3)c2cc1Cl | -1.5 | -6.2 | -7.3 | -1.7 | -35.8 | . | .
Cc1cc(C)cc(NC(=O)N2CCN(Cc3nc4ccccc4c(=O)[nH]3)CC2)c1 | 0.6 | -3.2 | . | 13.0 | 2.3 | . | .
Cc1ccc(C(=O)C(C)Sc2nnc(N)s2)cc1 (stereo unspecified) | 0.2 | -3.0 | -1.1 | 3.4 | 1.2 | . | .
COc1cc2c(C#N)c(N3CCN(C)CC3)nc(N)c2c(N)n1 | 65.2* | -327.7 | -10.0 | 2.7 | i | 48.4* | 60.6*
CCC1(C)Cc2ccccc2-c2nc(NCCO)n(-c3ccccc3)c(=O)c21 (stereo unspecified) | 26.3* | i | 6.6 | -2.9 | i | -70.3 | -82.4
COC(=O)c1ccc(NC(=O)CCN2CCN(CCC(=O)Nc3ccc(C(=O)OC)cc3)CC2)cc1 | 0.7 | 4.2 | 0.9 | -6.9 | 2.8 | . | .
CCOC(=O)C1=CCN(S(=O)(=O)c2ccccc2C)C1c1ccccc1 (stereo unspecified) | -0.1 | -0.5 | 5.7 | 0.8 | -11.3 | . | .
C#CCN(C[C@@H]1[C@@H](OC(=O)NC2CC2)[C@@H](OC(=O)NC2CC2)CN(C(=O)OC(C)C)N1C(=O)OC(C)C)S(=O)(=O)c1ccc(C)cc1 | 1.0 | 2.2 | -1.2 | -9.4 | 3.7 | . | .
O=C(c1cc2c(s1)-c1ccccc1OC2)N1CCCC1 | 73.9* | i | 3.7 | -3.7 | i | 61.7* | 68.8*
SMILES | proKLK7 act | ADAM17 inh | NRP1-CendR mod | HGIII-sPLA2 inh | ADAM10 inh | KLK7 act conf | EDANS interfere | others
CCOC(=O)c1oc2ccc(OC)cc2c1NC(=O)CN1CCN(C)CC1 | 15.9* | -119.5 | -2.5 | -12.4 | -473.1 | -16.1 | -12.3
CN1CCSc2ccc(C(=O)NCc3ccccc3F)cc21 | 29.3* | -380.1 | -6.4 | 6.9 | i | 30.6* | 13.4* | EDANS interf=>69.5
COc1cc(OC)c(OC)cc1/C=C1/Cc2ccccc2C1=O | 21.2* | -3.8 | -35.3 | 3.1 | 1.3 | 91.7* | 89.8*
CC(C)c1ccc(/C=C2\Oc3c(ccc(O)c3CN3CCN(C)CC3)C2=O)cc1 | 37.9* | -48.5 | -54.6 | -37.8 | -142.4 | -16.5 | -26.4
Cc1noc(C)c1NC(=O)Nc1ccc2c(c1)C(=O)N([C@@H](C)CO)C[C@@H](C)[C@H](CN(C)C(=O)Nc1cccc3ccccc13)OCCCC[C@H](C)O2 | -0.9 | -4.9 | -4.2 | -7.5 | -40.1 | . | .
Cc1cccc(N2C(=O)CC(N(O)c3ccccc3)C2=O)c1 (stereo unspecified) | 273.7* | -6.7 | -2.1 | 1.8 | -1.9 | 348.8* | 365.8*
C[C@@H]1C(c2ccccc2)=NN(c2ccc(Br)cc2)[C@H]1C(=O)N1CCOC1=O | 57.3* | -92.0 | -9.9 | -1.3 | -353.3 | -158.9 | -146.7
CCOC(=O)C1(Cc2ccccc2)CCN(Cc2ccnc3ccccc23)CC1 | 0.0 | -0.8 | . | 1.9 | 3.8 | . | .
O=C(/C=C/c1ccc(F)cc1)Nc1ccc2[nH]c(=O)[nH]c2c1 | 34.6* | -4.0 | 1.8 | -3.0 | -8.1 | 100.6* | 92.9*
CCOc1ccc(C(=O)/C=C/Nc2ccc(S(=O)(=O)Nc3cc(C)nc(C)n3)cc2)cc1 | 147.3* | -4.4 | . | -30.1 | -11.2 | 237.7* | 176.8*
Cc1ccc(-c2cc(C(=O)NCC3(N(C)C)CCCCC3)c3ccccc3n2)o1 | 72.5* | -210.8 | -8.6 | 4.0 | i | 20.7* | 46.2*
Cc1cccc(NC(=O)Nc2ccccc2C(=O)N2CCCC2)c1 | 0.3 | 0.1 | . | -3.7 | -0.1 | . | .
COc1ccc2[nH]c3c(=S)nc[nH]c3c2c1 | 20.7* | -37.4 | 1.7 | 7.3 | -107.9 | 0.1 | 0.8
O=C1CC(N(O)c2ccccc2)C(=O)N1c1ccc(Cl)c(Cl)c1 (stereo unspecified) | 33.9* | -2.1 | 8.1 | -8.5 | -24.5 | 459.4* | 467.3*
COC(=O)c1c(NC(=S)NNS(=O)(=O)c2ccc(OC)cc2OC)sc2c1CCCCCC2 | 0.1 | -3.0 | 5.9 | -7.7 | 3.4 | . | .
COc1cc2cc(Oc3ccc4ccc(=O)oc4c3)c(=O)oc2cc1OC1OC(COC(=O)CC(C)(O)CC(=O)O)C(O)C(O)C1O (stereo unspecified) | 20.7* | -155.6 | -15.5 | -2.8 | i | 33.6* | 31.1*
C[C@@H]1CN([C@H](C)CO)C(=O)CCCn2cc(nn2)CO[C@H]1CN(C)S(=O)(=O)c1cn(C)cn1 | 0.2 | -0.1 | . | 5.8 | 6.4 | . | .
